The text below walks through data of ChEMBL document CHEMBL1157539, “Thousands of chemical starting points for antimalarial lead identification” (Nature, 2010).

Each structure is given as a SMILES string. The full ranking holds about 13,000 compounds; the median of “IFI” is about 4, and the highest 2% start at about 17. The sample as a whole holds a higher share of the highest values than the screen did.

The assay is described as follows: GSK_TCMDC: Inhibition Frequency Index (IFI). The number of non-kinase HTS assays where a compound showed > 50 % inhibition, expressed as a percentage of the number of such assays in which the compound was tested. It is filed as functional.
`CCN(CC)CCn1c(=N)n(CC(O)c2ccc(Cl)c(Cl)c2)c2ccccc21` (centres undefined) displayed an IFI of 6.52%.
As for `C=CCn1ccc2c3c(N)nc(N)nc3ccc21`, the figure is 6.4%; as for `Cc1nn(-c2cccc(C(F)(F)F)c2)c2sc(C(=O)NC3CCN(C(C)C)CC3)cc12`, 10%.
With `N#Cc1ccc(NC(=O)Nc2ccc(OC(F)(F)F)cc2)cc1` the figure was 20.5%; with `NC1=NC2(CCCCC2)N(OCCCCCCC2CCCCC2)C(N)=N1`, 27.6%; with `Cc1cccc2nc(-c3cccc(-c4ccc(NC(=O)C5CCCO5)cc4)c3)[nH]c12` (centres undefined), 5.31%.
With `Cc1ccc(Nc2nc(C)cc(NC3CCCC3)n2)cc1`, the IFI is 21.3%.
Turning to `CCCCNC(=N)Nc1ccc(OCCCOc2ccc(NC(=N)NCCCC)cc2)cc1`, the IFI amounted to 2.99%.
As for `CCCCN1CCN(c2cc(NS(=O)(=O)c3cccc(C(=O)Nc4ccc(C(F)(F)F)cc4)c3)ccc2OC)CC1`, the figure is 3.55%.
In turn, `CCN(CC)CCCC(C)Nc1c(-c2ccc(OC)cc2)cnc2ccccc12` (centres undefined) gave an IFI of 0%.
`Cc1[nH]c(C)c(-c2ccc(Oc3ccccc3)cc2)c(=O)c1Br` had an IFI of 6.11%.
With `CC(C)(C)c1ccc(OCCCON2C(N)=NC(N)=NC2(C)C)cc1` the figure was 18.1%; with `CCCCOc1c(CNCCCCCCNCc2ccc3ccccc3c2OCCCC)ccc2ccccc12`, 16.6%.
For `O=C(Nc1ccc(-c2nc3ccccc3[nH]2)cc1)c1ccc(N2CCCC2)c([N+](=O)[O-])c1`, the IFI was 0.99%.
The molecule `COCCN1CCN(Cc2ccc(-c3ccc(-c4nc5cccc(C)c5[nH]4)s3)cc2)CC1` showed an IFI of 6.86%.
As for `O=C(Nc1cccc(F)c1)N[C@H]1CCN(CCCCCNC(=O)C2CC2c2ccc(Cl)c(Cl)c2)C1` (some centres undefined), the IFI was found to be 19.4%.
`CCCCCCOc1ccc2ccccc2c1CNCCCCCCNCc1c(OCCCCCC)ccc2ccccc12` showed an IFI of 22.8%.
Molecule `Cc1cccc(-c2nn(-c3ccccc3)c3[nH]c(=O)c(CN4CCSCC4)cc23)c1` registered an IFI of 1.82%.
With `O=C(Nc1cccc(C(F)(F)F)c1)c1cccc2nc(C(F)(F)F)[nH]c12`, the IFI amounted to 16.4%.
For `O=[N+]([O-])c1cnc(Nc2ccccc2O)nc1Nc1ccccc1O`, the IFI was found to be 19.2%.
On to `Oc1ccc2ccccc2c1C=NNc1nc(=Nc2ccccc2)nc(N2CCOCC2)[nH]1`, for which the IFI came to 3.68%.
Consider `CN1CCC(N2CCN(Cc3cccc(-c4ccc(-c5nc6cc(C(F)(F)F)ccc6[nH]5)cc4)c3)CC2)CC1`, for which the IFI was determined as 9.72%.
In turn, `CCc1ccc(CN2CCC(CNC(=O)c3cc(-c4cccc(C(F)(F)F)c4)cs3)C2)cc1` (centres undefined) yielded an IFI of 14%.
`N=C(N)Nc1nccc(NCc2ccccc2)n1` registered an IFI of 5.3%.
`COc1ccccc1CCNc1nc(C)cc(N[C@@H](Cc2ccccc2)C(=O)NCc2cccs2)n1` had an IFI of 9.76%.
In turn, `Cc1ccc(CCC(C)NCC(O)c2cccc(Cl)c2)cc1` (centres undefined) returned an IFI of 2.96%.
As for `COc1ccc2ccccc2c1CCCCN1CCN(CC(c2ccc(F)cc2)N2CCN(C3CCCC3)CC2)CC1` (centres undefined), the figure is 12.8%; as for `CN(C)CCOc1ccc2c(=O)cc(CCc3cccc(F)c3F)n(CC(=O)N(C)Cc3ccc(-c4ccc(C(F)(F)F)cc4)cc3)c2c1`, 2.92%.
`O=C(/C=C/c1ccc(Cl)c(Cl)c1)NCCCCCN1CCC(c2n[nH]c(-c3ccccc3)c2Br)CC1` registered an IFI of 12.9%.
As for `O=C(Nc1ccccc1)N(Cc1ccc(-c2ccc(CNC3CCCC3)cc2)cc1)C1CCN(Cc2ccccc2)CC1`, the figure is 4.9%.
`COc1ccc(-c2csc(C(=O)NC3CCC(N4CCC(c5ccccc5C)CC4)CC3)c2)cc1` (centres undefined) displayed an IFI of 14%.
Regarding `CN1CCC(NCc2cccc(-c3cccc(S(=O)(=O)NCc4ccccc4)c3)c2)CC1`, the IFI stood at 11.2%.
As for `N=C(/N=C(/NCCCCCCN/C(=N\C(=N)Nc1ccc(Cl)cc1)N1CCCCC1)N1CCCCC1)Nc1ccc(Cl)cc1`, the figure is 10.9%.
Molecule `CCCOc1ccc(CNCCCCCCNCc2ccc(OCCC)c3ccccc23)c2ccccc12` gave an IFI of 15.6%.
With `C#CCOc1ccc2ccccc2c1CNCCCCCCNCc1c(OCC#C)ccc2ccccc12` the figure was 14.1%; with `Cc1ccc(C(=O)Nc2ccc(Nc3ccnc4cc(-c5ccccn5)ccc34)cc2O)cc1`, 10.3%.
As for `CCCCCCCNCc1c(O)ccc2c(CNCCCCCCC)c(O)ccc12`, the figure is 13.6%.
Consider `Cc1cccc2nc(-c3ccc(-c4ccc(CN5CCCC(N)C5)cc4)s3)[nH]c12` (centres undefined), for which the IFI worked out at 5.56%.
Consider `OCCN1CCN(Cc2ccc(-c3ccc(-c4nc5cc(F)ccc5[nH]4)cc3)cc2)CC1`, for which the IFI was found to be 8.91%.
`Cc1ccc(Nc2nc(C)cc(NC3CC3)n2)cc1`: the IFI stood at 4.62%.
In turn, `CCN(CC)CCOc1ccc(C(O)(C#CC(O)(c2ccc(OCCN(CC)CC)cc2)c2ccc([N+](=O)[O-])cc2)c2ccc([N+](=O)[O-])cc2)cc1` (centres undefined) came in with an IFI of 5.84%.
Turning to `CCC(C)c1ccc(NC(=O)c2ccc(S(=O)(=O)Nc3ccc(OC)c(N4CCN(CC5CC5)CC4)c3)cc2)cc1` (centres undefined), the IFI came out at 13.6%.
`Cc1cccn2c(=O)c3cc(C(=O)NCCc4ccccc4)c(=N)n(CCCOC(C)C)c3nc12` returned an IFI of 4.3%.
As for `COc1ccc2[nH]c(C(=O)Nc3ccc4[nH]c(-c5ccccc5)nc4c3)cc2c1`, the IFI was found to be 7.69%.
`CCN(CC)CCCNC(=O)/C(=C/C=C/c1cc2cc(Cl)c(Cl)cc2[nH]1)OC` showed an IFI of 8.46%.
In turn, `N#Cc1ccc(N2CCN(Cc3cccc(-c4cccc(-c5nc6cc(C(F)(F)F)ccc6[nH]5)c4)c3)CC2)nc1` returned an IFI of 1.92%.
For `O=C(/C=C/c1ccc(Cl)c(Cl)c1)NCCCCCCN1CCCN(C(=O)Nc2ccc(Cl)c(C(F)(F)F)c2)CC1`, the IFI amounted to 11.3%.
`C/C=C/C=C/C1=NCCc2cc(OCCC)ccc21`: the IFI turned out to be 8.76%.
In turn, `COc1cc2nc(NCCc3cccc(Cl)c3)nc(NCc3ccccc3)c2cc1OC` came in with an IFI of 17.1%.
With `Cc1cccc2nc(-c3ccc(-c4ccc(NC(=O)C5CCN(C)CC5)cc4)cc3)[nH]c12` the figure was 4.24%; with `Nc1cc(/C=C/c2ccc([N+](=O)[O-])s2)nc2ccccc12`, 19.2%; with `O=C(Nc1ccc(Cl)cc1)Nc1cccc(-c2cccc(-c3nc4cc(C(F)(F)F)ccc4[nH]3)c2)c1`, 9%.
The molecule `Oc1ccc(CCNc2nc(NCc3ccccc3-c3ccc(F)cc3)nc(N3CCNCC3)n2)cc1` yielded an IFI of 13.6%.
Molecule `Cc1nc(-c2cccc(Nc3nccc(NCC(O)c4cccc(C(F)(F)F)c4)n3)c2)cs1` (centres undefined) yielded an IFI of 11%.
In turn, `Ic1cc(CNC2CCCCC2)ccc1OCc1cccc(COc2ccc(CNC3CCCCC3)cc2I)c1` gave an IFI of 10.1%.
Molecule `COc1cc2ccccc2c(CNCCCCCCNCc2c(OC)c(OC)cc3ccccc23)c1OC` displayed an IFI of 12.1%.
`CN(C)Cc1cccc(-c2cnc(N)c(-c3nc4cc(S(C)(=O)=O)ccc4[nH]3)c2)c1` came in with an IFI of 7.41%.
Regarding `Cn1c(N=C2NC3(c4ccccn4)NC(=Nc4nc5ccccc5n4C)NC3(c3ccccn3)N2)nc2ccccc21` (centres undefined), the IFI worked out at 3.6%.
`CCCCCCSc1nnc(COc2cccc3ccccc23)n1-c1ccc(OC)cc1` returned an IFI of 5.43%.
`CN(C)/C(=N/C(=N)NCc1ccc(Cl)c(Cl)c1)NCCCCCCN/C(=N\C(=N)NCc1ccc(Cl)c(Cl)c1)N(C)C` came in with an IFI of 11.8%.
Take `CN(c1ccccc1)S(=O)(=O)c1cccc(NC(=O)c2ccc(-n3ccnc3)c([N+](=O)[O-])c2)c1`: the IFI worked out at 17.2%.
For the molecule `COc1ccccc1C1CCN(C2CCC(NC(=O)c3cc4ccccc4[nH]3)CC2)CC1` (centres undefined), the IFI is 16.4%.
Regarding `Cc1nnc2sc(-c3cccc(NC(=O)c4ccc(N5CCCCC5)c([N+](=O)[O-])c4)c3)nn12`, the IFI amounted to 1.47%.
As for `O=C(Nc1ccc(-c2cccc(-c3nc4cc(C(F)(F)F)ccc4[nH]3)c2)cc1)c1ccncc1`, the figure is 6.42%.
With `FC(F)(F)COc1ccc2ccccc2c1CCNCCCCNCCc1c(OCC(F)(F)F)ccc2ccccc12` the figure was 23.4%; with `c1ccc2c(CNCCCCCCNCc3c(OCC4CC4)ccc4ccccc34)c(OCC3CC3)ccc2c1`, 18.7%.
As for `Nc1nccc2ccc(-c3ccc(NC(=O)Nc4cc(C(F)(F)F)ccc4F)cc3)cc12`, the figure is 20.2%; as for `CCn1c(Sc2ccc([N+](=O)[O-])c(C#N)c2)nnc1-c1ccc(Cl)cc1`, 3.4%; as for `O=C(Nc1cccc(C(F)(F)F)c1)Nc1ccc(Cl)c(Cl)c1`, 16.1%.
As to `Cc1cc(N[C@@H](Cc2ccccc2)C(=O)NCc2cccc(F)c2)nc(NCC2CCCCC2)n1`, the IFI worked out at 27.9%.
In the case of `COc1ccc(NC(=O)c2ccc(-c3ccc(-c4cccnc4)cc3)c(C)c2)cc1OCCN(C)C`, the IFI was found to be 6.9%.
For the molecule `CC(CN1CCN(C)CC1)C(=O)Nc1ccc(-c2cccc(-c3nc4ccccc4[nH]3)c2)cc1` (centres undefined), the IFI was found to be 4.59%.
With `CCC(C)c1ccc(NC(=O)Nc2ccnc3ccccc23)cc1` (centres undefined) the figure was 10.2%; with `N/C(=N\c1cccc(Cc2ccccc2)n1)NCc1ccccc1`, 21%; with `O=C(Nc1ccccc1)Nc1cccc(-c2cccc(-c3nc4cc(F)ccc4[nH]3)c2)c1`, 3%.
With `O=c1[nH]ccc2nc(N[C@@H]3CCNC3)nc(Nc3cccc(S(=O)(=O)N4CCOCC4)c3)c12` the figure was 18.2%.
As for `CN1CCCN(c2ccnc3cc4c(cc23)N(C(=O)c2ccc(Cl)cc2Cl)CC4)CC1`, the IFI turned out to be 0.72%.
Take `Oc1ccc(CCCNc2nc(NCc3cccc4ccccc34)nc(N3CCNCC3)n2)cc1`: the IFI came out at 7.69%.
The molecule `CC(C)N1CCN(C(CN2CCN(CCCOc3ccc(-c4ccccc4)cc3)CC2)c2ccc(F)cc2)CC1` (centres undefined) had an IFI of 20.3%.
As for `N=C(N)c1ccc2[nH]c(SCc3ccccc3)nc2c1`, the figure is 0.94%.
`COc1ccc2ccccc2c1CCCCN1CCN(CC(c2ccc(F)cc2)N2CCN(C(C)C)CC2)CC1` (centres undefined) came in with an IFI of 14.7%.
In turn, `COc1c(OC)c(OC)c2ccccc2c1CNCCCCCCNCc1c(OC)c(OC)c(OC)c2ccccc12` displayed an IFI of 14.8%.
Molecule `CCCCCCCCNCc1c(O)ccc2ccccc12` came in with an IFI of 7.69%.
As for `CC(=O)Nc1nc(C(=O)Nc2ccc(-c3cccc(-c4nc5cc(C(F)(F)F)ccc5[nH]4)c3)cc2)cs1`, the figure is 6.03%.
With `Cc1ccccc1C1CCN(C2CCC(NC(=O)c3cc4cc(C(C)C)ccc4[nH]3)CC2)CC1` (centres undefined) the figure was 19.6%; with `Cc1cc(NC2CCN(Cc3ccccc3)CC2)nc(NCCCCc2ccccc2)n1`, 10.6%; with `CCN(CC)/C(=N/C(=N)NCc1cccc(Cl)c1)NCCCCCCN/C(=N\C(=N)NCc1cccc(Cl)c1)N(CC)CC`, 13.8%.
Regarding `Cc1cccc2nc(-c3ccc(-c4ccc(CN5CCCC(N)C5)cc4)cc3)[nH]c12` (centres undefined), the IFI is 4.23%.
Molecule `COc1cccc(CCc2ccc(O)c3c2C[C@H]2C[C@H]4[C@H](N(C)C)C(O)=C(C(N)=O)C(=O)[C@@]4(O)C(O)=C2C3=O)c1` registered an IFI of 8.41%.
